Measured values from PubChem BioAssay (NCATS).
Inconclusive results are not listed. The source made the active and inactive calls. Unless noted, calls come from the whole dose curve; as a rule, active = well fitted curve in the direction sought with a large enough effect; inconclusive = small, poorly fitted or top-dose-only effect, or another doubt; inactive = no such curve, though single readings can be large; an effect the other way counts as inactive or inconclusive. Peptide text beside a SMILES is read from it.

Experiments:
[1] = target: DNA repair nuclease/redox regulator APEX1 (Homo sapiens) (UniProt P27695); assay: qHTS Validation Assay for Inhibitors of the Human Apurinic/apyrimidinic Endonuclease 1 (APE1) (AID 1705;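 note: TAMRA fluorescence gain over two minutes as APE1 cuts a quenched THF abasic duplex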); settings: purified APE1 endonuclease activity, fluorescence, titration; series mostly up to 57.1 µM
DNA repair nuclease/redox regulator APEX1 (Homo sapiens), sequence (P27695 whole entry, looked up): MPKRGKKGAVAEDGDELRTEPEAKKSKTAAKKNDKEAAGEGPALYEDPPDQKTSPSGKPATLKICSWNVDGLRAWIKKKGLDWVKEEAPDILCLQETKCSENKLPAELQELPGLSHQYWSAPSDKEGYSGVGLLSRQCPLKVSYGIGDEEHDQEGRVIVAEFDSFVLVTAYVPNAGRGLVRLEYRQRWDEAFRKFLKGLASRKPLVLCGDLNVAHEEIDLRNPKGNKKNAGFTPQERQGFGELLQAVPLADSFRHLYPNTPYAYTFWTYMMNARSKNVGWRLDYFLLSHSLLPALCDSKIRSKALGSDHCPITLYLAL
How it was run: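 qHTS, 1536-well. APE1 + cpd 15 min RT → 50 nM TAMRA/BHQ-2 THF-abasic dsDNA substrate → kinetic fluorescence, 3 reads/60 s; delta(read3−read1) = reaction progress. No-enzyme buffer = negative control.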

[2] = Counterscreen for APE1 Inhibitors: Fluorescent Dye Displacement Validation Assay (AID 1707); settings: fluorescent dye displacement from DNA; series mostly up to 57.1 µM; note: potency is the fitted concentration of half-maximal effect
How it was run: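 Endpoint fluorescence read at 480 nm excitation / 540 nm emission; DNA-binding compounds lower signal by displacing 250 nM Thiazole Orange from 50 nM dsDNA containing a tetrahydrofuran abasic site, Tris-HCl pH7.5 buffer with NaCl and MgCl2.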

[3] = target: Endonuclease 4 (Escherichia coli (strain K12)) (UniProt P0A6C1); assay: Counterscreen for APE1 Inhibitors: qHTS Validation Assay for Inhibitors of Endonuclease IV (AID 1708); settings: E. coli endonuclease IV, DNA cleavage fluorescence; series mostly up to 57.1 µM
How it was run: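 Incision of a double-stranded 50 nM TAMRA/BHQ-2 abasic substrate was followed kinetically (525/598 nm, reads every 60 s) after 15 min enzyme–compound preincubation with 2 nM EndoIV in pH 7.5 Tris buffer with MgCl2, DTT and Tween-20; concentration-response format.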

[4] = qHTS for differential inhibitors of proliferation of Plasmodium falciparum line 7G8 (AID 1815); settings: Plasmodium falciparum 7G8 proliferation inhibition; series mostly up to 28.7 µM;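 note: parasite growth measured after three days of incubation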; note: potency is the fitted concentration of half-maximal effect
[5] = qHTS for differential inhibitors of proliferation of Plasmodium falciparum line GB4 (AID 1816); settings: Potency: Plasmodium falciparum GB4 proliferation inhibition; series mostly up to 28.7 µM;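 note: parasite growth measured after 72 h incubation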; note: potency is the fitted concentration of half-maximal effect
[6] = qHTS for differential inhibitors of proliferation of Plasmodium falciparum line 3D7 (AID 1876); note: potency is the fitted concentration of half-maximal effect; settings: P. falciparum 3D7 proliferation inhibition; series mostly up to 28.7 µM
[7] = qHTS for differential inhibitors of proliferation of Plasmodium falciparum line D10 (AID 1877); settings: series mostly up to 28.7 µM;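 note: parasites grown with compound for 72 h before DNA staining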; note: potency is the fitted concentration of half-maximal effect
[8] = qHTS for differential inhibitors of proliferation of Plasmodium falciparum line Dd2 (AID 1882); settings: Potency: Plasmodium falciparum Dd2 proliferation inhibition; series mostly up to 28.7 µM; note: nearly all actives have a fitted effect of over 65% in size; note: potency is the fitted concentration of half-maximal effect
How it was run: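 SYBR Green DNA fluorescence (ex 485, em 535 nm) after overnight lysis quantifies parasite growth; compound exposure lasted 72 h at 37 C on infected red cells at 2.5% hematocrit, 0.3% parasitemia (final). Artemisinin 0.29 uM and vehicle wells define normalization.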

[9] = qHTS for differential inhibitors of proliferation of Plasmodium falciparum line W2 (AID 1883); settings: Potency: Plasmodium falciparum W2 proliferation inhibition; series mostly up to 28.7 µM;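 note: parasites grown with compound for 72 h before lysis and staining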; note: potency is the fitted concentration of half-maximal effect
[10] = qHTS for differential inhibitors of proliferation of Plasmodium falciparum line HB3 (AID 1886); settings: Potency: Plasmodium falciparum HB3 proliferation inhibition; series mostly up to 28.7 µM;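 note: parasites grown with compound for 72 h before SYBR Green readout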; note: potency is the fitted concentration of half-maximal effect
[11] = target: Ferritin light chain (Equus caballus) (UniProt P02791); assay: qHTS Validation Assay for Identification of Novel General Anesthetics (AID 2323); settings: horse apoferritin, anesthetic-site fluorescent probe displacement; series mostly up to 76.9 µM; note: potency is the fitted concentration of half-maximal effect
How it was run: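 Fluorescence at 535 nm (excitation 380 nm) reported loss of 1-AMA binding to horse-spleen apoferritin (10 uM) in PBS with 50% saturated 1-aminoanthracene, after 10 min room-temperature incubation with compound; values from Hill fits of normalized response.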

[12] = target: ATP-dependent DNA helicase Q1 (Homo sapiens) (UniProt P46063); assay: qHTS Validation Assay for Inhibitors of RecQ-Like Dna Helicase 1 (RECQ1) (AID 2353); settings: recombinant RECQ1 helicase DNA unwinding assay; series mostly up to 25.6 µM; note: potency is the fitted concentration of half-maximal effect
ATP-dependent DNA helicase Q1 (Homo sapiens), sequence (P46063 whole entry, looked up): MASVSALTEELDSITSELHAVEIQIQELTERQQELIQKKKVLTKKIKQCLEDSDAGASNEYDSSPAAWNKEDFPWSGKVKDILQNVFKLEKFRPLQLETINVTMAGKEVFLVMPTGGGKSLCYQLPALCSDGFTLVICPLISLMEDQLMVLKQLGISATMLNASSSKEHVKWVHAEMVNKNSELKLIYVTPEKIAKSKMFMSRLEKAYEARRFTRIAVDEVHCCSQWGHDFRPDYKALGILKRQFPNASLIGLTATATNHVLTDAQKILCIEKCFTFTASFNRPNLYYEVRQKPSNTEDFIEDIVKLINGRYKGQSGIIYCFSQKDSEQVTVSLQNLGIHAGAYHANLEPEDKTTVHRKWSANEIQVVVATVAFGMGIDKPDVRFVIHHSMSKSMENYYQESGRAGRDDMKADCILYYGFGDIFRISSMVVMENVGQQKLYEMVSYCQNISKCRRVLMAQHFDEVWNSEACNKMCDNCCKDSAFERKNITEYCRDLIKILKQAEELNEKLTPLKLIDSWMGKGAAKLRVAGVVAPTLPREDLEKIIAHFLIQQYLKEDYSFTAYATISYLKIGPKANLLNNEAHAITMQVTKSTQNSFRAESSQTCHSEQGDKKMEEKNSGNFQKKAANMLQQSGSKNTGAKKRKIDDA
How it was run: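 RECQ1T1 50 nM; forked duplex (20 bp + 30-nt ss tails) 200 nM, ATP 2 mM final; pH 8.0, 2 mM MgCl2, 2.5 ug/ml poly(dI-dC); 15 min compound preincubation; discontinuous kinetic read over 2 h at RT.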

[13] = Cytometric Cell-Based qHTS for Inhibitors of the mTORC1 Signaling Pathway in MEF (Tsc2-/-, p53-/-) Cells (AID 2660); settings: mTORC1 pathway cytometry; series mostly up to 38.3 µM;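 note: Tsc2 and p53 null MEFs carrying empty vector with compound for 24 h; percent of cells above a phospho-rpS6 to PI ratio cutoff in each well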
How it was run: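 Cells are plated, treated with compound for 24 hrs at 37 degree Celsius, then fixed, blocked and immunostained for phospho-rpS6 Ser235/236. Propidium iodide counterstain follows. Per-well % positive cells is derived from the PI-normalized phospho-S6 signal.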

[14] = High Content Imaging Cell-Based qHTS for Inhibitors of the mTORC1 Signaling Pathway in MEF (Tsc2-/-, p53-/-) Cells (AID 2666); settings: series mostly up to 38.3 µM;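 note: percent of cells scored positive for phospho-rpS6 Ser235/236 immunostaining by imaging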; note: potency is the fitted concentration of half-maximal effect
How it was run: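 Tsc2-/-, p53-/- MEFs (empty-vector stable) grown in DMEM + 10% FBS were exposed to compounds for 24 hrs at 37 degree Celsius, fixed, and stained with Alexa-488 anti-phospho-rpS6 Ser235/236 plus Hoechst. Imaging gave the percentage of positive cells per well.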

[15] = High Content Imaging Cell-Based qHTS for Inhibitors of the mTORC1 Signaling Pathway in MEF Cells (AID 2667); settings: series mostly up to 38.3 µM; note: potency is the fitted concentration of half-maximal effect
How it was run: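 Tsc2-/-, p53-/- MEFs stably re-expressing WT Tsc2, grown in DMEM + 10% FBS, were treated with compounds for 24 hrs at 37 degree Celsius, fixed, and stained with Alexa-488 phospho-rpS6 Ser235/236 antibody plus Hoechst; results given as % positive cells.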

[16] = Cytometry Cell-Based qHTS for Inhibitors of the mTORC1 Signaling Pathway in MEF cells (AID 2668); settings: mTORC1 pathway readout; series mostly up to 38.3 µM; note: potency is the fitted concentration of half-maximal effect
How it was run: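 Tsc2-/-, p53-/- MEFs re-expressing WT Tsc2; cpd 24 hrs, 37 degree Celsius; PFA fix, Alexa-488 p-rpS6 (Ser235/236) Ab 2 hrs RT, PI counterstain; Acumen 488nm scan; p-S6/PI ratio → % positive cells; PI count = viability.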

[17] = target: RecQ-like DNA helicase BLM (Homo sapiens) (UniProt P54132); assay: qHTS Validation Assay for Inhibitors of Bloom's syndrome helicase (BLM) (AID 2364); settings: BLM helicase DNA unwinding, fluorescence, in vitro; series mostly up to 57.1 µM
RecQ-like DNA helicase BLM (Homo sapiens), sequence (P54132 whole entry, looked up): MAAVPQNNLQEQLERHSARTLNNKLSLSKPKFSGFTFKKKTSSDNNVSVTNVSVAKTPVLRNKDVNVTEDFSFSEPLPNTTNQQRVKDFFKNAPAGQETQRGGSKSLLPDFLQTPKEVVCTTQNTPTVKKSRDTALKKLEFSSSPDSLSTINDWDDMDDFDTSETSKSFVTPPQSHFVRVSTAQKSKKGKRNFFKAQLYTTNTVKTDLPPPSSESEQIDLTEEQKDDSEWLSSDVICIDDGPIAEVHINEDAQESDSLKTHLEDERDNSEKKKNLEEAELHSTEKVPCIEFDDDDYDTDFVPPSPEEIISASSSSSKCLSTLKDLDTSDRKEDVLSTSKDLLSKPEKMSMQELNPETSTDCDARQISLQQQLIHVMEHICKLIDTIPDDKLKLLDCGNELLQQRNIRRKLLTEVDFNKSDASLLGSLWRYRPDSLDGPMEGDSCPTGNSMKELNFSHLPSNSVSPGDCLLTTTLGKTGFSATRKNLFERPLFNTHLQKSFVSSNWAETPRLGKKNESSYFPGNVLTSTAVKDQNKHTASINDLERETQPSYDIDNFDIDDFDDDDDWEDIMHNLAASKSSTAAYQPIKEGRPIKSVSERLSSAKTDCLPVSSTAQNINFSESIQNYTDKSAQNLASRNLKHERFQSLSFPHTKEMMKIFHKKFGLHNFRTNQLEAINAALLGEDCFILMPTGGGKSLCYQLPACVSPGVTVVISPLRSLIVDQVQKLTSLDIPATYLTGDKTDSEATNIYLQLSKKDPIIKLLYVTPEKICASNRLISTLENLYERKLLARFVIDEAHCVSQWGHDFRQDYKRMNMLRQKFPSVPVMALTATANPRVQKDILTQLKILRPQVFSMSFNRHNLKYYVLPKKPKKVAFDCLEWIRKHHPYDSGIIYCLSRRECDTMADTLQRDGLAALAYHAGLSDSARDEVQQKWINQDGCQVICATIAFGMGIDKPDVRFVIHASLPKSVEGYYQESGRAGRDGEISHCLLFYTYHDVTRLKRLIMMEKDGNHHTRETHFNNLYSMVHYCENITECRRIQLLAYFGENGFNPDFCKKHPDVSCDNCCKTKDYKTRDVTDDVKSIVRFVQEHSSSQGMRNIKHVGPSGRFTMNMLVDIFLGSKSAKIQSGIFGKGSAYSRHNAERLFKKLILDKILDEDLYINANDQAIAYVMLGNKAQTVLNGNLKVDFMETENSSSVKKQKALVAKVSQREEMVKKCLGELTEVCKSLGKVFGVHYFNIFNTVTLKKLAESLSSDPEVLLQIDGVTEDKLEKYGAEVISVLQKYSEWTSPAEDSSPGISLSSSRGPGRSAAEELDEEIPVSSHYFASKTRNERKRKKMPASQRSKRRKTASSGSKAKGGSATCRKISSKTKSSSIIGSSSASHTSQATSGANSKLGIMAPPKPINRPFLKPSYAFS
How it was run: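 Forked 20-bp duplex substrate (200 nM, TAMRA/BHQ-2) plus 2 mM ATP added after 15 min compound preincubation with 50 nM enzyme, pH 8.0, poly(dI-dC) 2.5 ug/ml. Strand separation followed by fluorescence (525/598 nm) over 2 h, normalized to enzyme-free and DMSO controls.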

[18] = qHTS Assay for Identification of Small Molecule Inducers of Hypoxia Response (AID 2120; active = well fitted curve in the direction sought with a large enough effect in the signal ratio, with a control signal flat, not every such curve was filed as active; the % refers to the signal ratio); settings: hypoxia response reporter cells, beta-lactamase ratio readout; series mostly up to 104 µM
How it was run: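 Cell-based qHTS for reporter induction: hypoxia response element controlled beta-lactamase in ME-180 cells. Compounds incubated 17 h at 37 degrees C; activity from blue/green (460/530 nm) ratio, inducers ranked by AC50.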

Measured: Potency

O=C(c1ccccc1)c1ccc2n1CCC2C(=O)O (centres undefined)
not listed: [17] | [18]
inactive: all other assays above

NCCCCNCCCN
not listed: [13] | [14] | [18]
inactive: all other assays above

NNc1nncc2ccccc12
not listed: [4] | [7] | [9] | [17] | [18]
inactive: all other assays above

CCN(CC)C(=S)SSC(=S)N(CC)CC
inactive: [1] | [2] | [3] | [12] | [17] | [15]
active: [5] 5.01 µM | [6] 2.82 µM | [14] 1.85 µM

Cc1c(OCC(F)(F)F)ccnc1CS(=O)c1nc2ccccc2[nH]1 (centres undefined)
not listed: [4] | [5] | [6] | [7] | [9] | [10] | [18]
inactive: all other assays above

COC(=O)[C@H](Cc1ccccc1)NC(=O)[C@@H](N)CC(=O)O (H-Asp-Phe-OMe)
inactive: [18]

c1ccc2[nH]c(-c3cscn3)nc2c1
inactive: [18]

CCOC(=O)C(C)Oc1cccc2c(=O)n(CC(=O)Nc3ccc4c(c3)OCCO4)ccc12 (centres undefined)
inactive: [13] | [14] | [15] | [16]

OC(CN1CCN(c2cccc(Cl)c2)CC1)C(c1ccccc1)c1ccccc1 (centres undefined)
inactive: [1] | [2] | [11] | [12] | [13] | [14] | [15] | [16]
active: [4] 14.1 µM | [9] 10 µM

O=Nc1c(-c2c(O)[nH]c3cc(Br)ccc23)[nH]c2ccccc12
inactive: [1] | [12]
active: [2] 20 µM | [5] 2.24 µM | [6] 2 µM | [7] 3.98 µM | [8] 7.94 µM | [9] 2.24 µM | [10] 2.24 µM | [15] 2.33 µM | [16] 5.21 µM

C[C@H](Cc1ccc(O)c(O)c1)[C@@H](C)Cc1ccc(O)c(O)c1
active: [4] 3.98 µM | [5] 5.01 µM | [6] 12.6 µM | [7] 12.6 µM | [9] 10 µM | [10] 14.1 µM | [11] 12.6 µM | [12] 11.2 µM
inactive: [1] | [3] | [13] | [14] | [15]
